High-throughput results as filed in PubChem BioAssay.
S1P4 antag = human S1P4 receptor antagonism | inhibition, % at 4.98 µM | actives 0.26% (n = 220,000) | S1P4-expressing cells, antagonist mode, reporter read-out; in the data active = inhibition above about 29%;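 note: 0% = wells stimulated with agonist and 100% = vehicle wells without agonist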
Target sequence (O95977 whole entry, looked up): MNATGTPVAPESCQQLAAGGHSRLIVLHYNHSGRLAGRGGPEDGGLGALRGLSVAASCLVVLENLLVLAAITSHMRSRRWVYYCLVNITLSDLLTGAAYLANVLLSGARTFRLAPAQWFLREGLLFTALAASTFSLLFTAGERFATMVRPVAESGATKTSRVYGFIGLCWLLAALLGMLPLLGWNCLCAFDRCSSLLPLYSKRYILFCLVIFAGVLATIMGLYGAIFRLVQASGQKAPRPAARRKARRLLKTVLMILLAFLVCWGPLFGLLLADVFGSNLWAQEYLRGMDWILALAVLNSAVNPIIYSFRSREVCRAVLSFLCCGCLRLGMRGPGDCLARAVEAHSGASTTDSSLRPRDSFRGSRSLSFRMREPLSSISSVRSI
EP2 mod = modulates human prostaglandin E2 receptor EP2 signaling; AID 940; induction, % at 25 µM; P43116; EP2-expressing cells, cAMP HTRF FRET, PGE2 co-stimulation; actives 0.83% (n = 260,000);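 active = compounds whose cAMP rise, as percent of the full-agonist control response, exceeds 60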;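 note: rat C6 glioma line stably carrying human EP2 under a CMV promoter; the protocol text gives 20 µM as final concentration; 100% = response of wells given 1 µM PGE2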
PGE2 EP2 inh = inhibitors of human EP2 prostaglandin E2 receptor; C6 glioma cells expressing human EP2, cAMP TR-FRET; cells stimulated with saturating PGE2; inhibition, % at 25 µM; P43116; actives 0.52% (n = 260,000);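 active = percent inhibition above 40 after rounding to a whole number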;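 note: rat C6 glioma host cells with rolipram phosphodiesterase inhibitor present; the protocol text gives 20 µM as final concentration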
S1P3 antag = S1P3 (human) receptor antagonism | Q99500 | CHO S1P3 NFAT-BLA reporter, FRET fluorescence, antagonist mode | inhibition, % at 4.98 µM | actives 0.27% (n = 170,000) | AID 485;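 active = inhibition above the plate cutoff, the mean inhibition of test wells on that plate plus 3 SD, cut at about 28% in these data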;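 note: cells challenged with S1P at its EC80 of 0.8 µM; blue over green emission ratio from cleaved BLA substrate after 4 h stimulation; 0% = S1P-stimulated wells and 100% = unstimulated DMSO-only wells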
S1P4 agonist = human S1P4 receptor agonism. activation, % at 4.98 µM. actives 0.35% (n = 220,000). S1P4-expressing cell line, agonist reporter assay. AID 1509; in the data active = activation above about 11%;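 note: 0% = DMSO vehicle and 100% = reference agonist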
EP2 cAMP induct = human EP2 receptor cAMP induction, negative in counter-screens; calls only at 20 µM (by protocol); AID 1080; actives 47% (n = 1,300); shares compounds with EP2 mod; C6 glioma EP2 cells, cAMP HTRF induction; plus low (about EC15) PGE2 agonist;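 active = cAMP induction above 50% in the main assay while under 30% in all four parallel counter assays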;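 note: rat C6 glioma cells stably expressing human EP2 receptor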
Starred values were filed as active, the others as inactive; i = inactive; x = no result given; + = active, no number. In the library only some 2% were active in any assay of this set; here they are far more common.

SMILES	S1P4 antag	EP2 mod	PGE2 EP2 inh	S1P3 antag	S1P4 agonist	EP2 cAMP induct
CCc1cccc(CC)c1Nc1cc(C)nc2ncnn12	x	22	11	x	x	x
CCOc1cc(-c2noc(-c3ccncc3)n2)cc(Br)c1OC	-15	50	5	-10	0	+
CNc1cc(CS(=O)c2ccccc2)nc(-c2ccccc2)n1 (centres undefined)	-15	-8	15	x	1	x
CCC(C)(C)n1nnnc1C(c1ccncc1)N1CCC(Cc2ccccc2)CC1 (centres undefined)	1	79*	3	x	0	i
CCOc1ccc2cc(C#N)c(SCC(=O)NC(C)CC)nc2c1 (centres undefined)	5	69*	19	-8	-1	i
CC/C(=C\C1CCCCC1)C(NP(=O)(c1ccccc1)c1ccccc1)c1ccccc1 (centres undefined)	11	70*	5	-9	0	+
O=C(C[n+]1ccc2ccccc2c1)c1cccc2ccccc12	16	-27	7	-2	1	x
COc1ccc(C2=Nn3c(nnc3-c3ccc(OC)cc3)SC2)cc1	-3	92*	5	0	2	+
CC(C)OC(=O)CSc1nc(Cc2ccccc2)nc2ccccc12	-13	74*	7	-3	1	+
O=C(c1ccco1)N(CC1CCCO1)c1nc(-c2ccccc2)cs1 (centres undefined)	-7	66*	10	19	2	i
COCCCN(C(=O)c1ccco1)c1nc(-c2cc(OC)ccc2OC)cs1	-10	75*	4	24	1	+
CCc1nc(N2CCCCC2)c2oc3ccccc3c2n1	-5	76*	8	-2	-5	i
O=C(Nc1cccc2cccnc12)c1ccc(Br)o1	5	69*	7	-7	1	i
Cc1sc2nc(C(C)C)n3c(=O)n(CC(=O)NC(C)(C)C)nc3c2c1C	x	-47	x	x	x	x
Cc1ccc(-n2c(Cc3cccc4ccccc34)n[nH]c2=S)c(C)c1	-26	61*	7	-6	1	+
O=C(O)NCc1ccccc1 (tested in a mixture with another compound)	x	68*	8	x	x	+
COC(=O)/C(=C/c1cn(C(C)=O)c2ccccc12)[N+](=O)[O-]	-7	-85	14	-7	0	x
CCc1ccc(C2=Nn3c(nnc3-c3cccs3)SC2)cc1	-8	89*	15	3	-2	+
O=C(O)CCCCCNS(=O)(=O)c1cccc2cccnc12	x	18	6	x	x	x
COc1ccc(Cn2nnnc2C(c2cc3c(C)ccc(C)c3[nH]c2=O)N2CCC(C)CC2)cc1 (centres undefined)	x	-52	13	x	x	x
CCN(CC)C(=O)Cn1nc2n(CC(=O)NC3CCCCC3C)c3ccccc3n2c1=O (centres undefined)	x	-5	x	x	x	x
CCc1ccccc1NC(=O)CSc1nc2cc(C)cc(C)c2cc1C#N	x	26	15	x	x	x
CCN(CC)C(=O)c1nn(-c2ccccc2)c2c1C1CCC2(C)C1(C)C (centres undefined)	-13	72*	7	-4	1	i
CCc1c(C)nc2cc(-c3ccc(OC)c(OC)c3)nn2c1N1CCN(CC)CC1	x	-12	10	x	x	x
O=C(c1ccccc1O)N1N=C(c2ccccc2)CC1(O)C(F)(F)F (centres undefined)	0	78*	2	9	-3	i
SMILES	S1P4 antag	EP2 mod	PGE2 EP2 inh	S1P3 antag	S1P4 agonist	EP2 cAMP induct
CCC(=O)N1CCN(c2nc(-c3ccccc3)c3c(c2C#N)CCCC3)CC1	-4	81*	14	x	0	i
O=C(Nc1ccccc1Cl)C1C2CCC3C(CCC21)C3(Cl)Cl (centres undefined)	2	21	8	-4	0	x
CCOC(=O)C(C)Sc1nc(-c2ccccc2)nc2ccc(F)cc12 (centres undefined)	-7	-10	17	x	-2	x
CC(C)n1cc(C(=O)N2CCC(c3ccnc4ncnn34)CC2)cn1	x	19	x	x	x	x
CCc1nn(CC(=O)NC2CCCC2)c(=O)c2cc3sccc3n12	x	6	x	x	x	x
CC(NC(=O)Cc1ccccc1Cl)c1nc(-c2ccncc2)n[nH]1 (centres undefined)	x	-25	4	x	x	x
Cc1ccc(-c2csc(N(CC3CCCO3)C(=O)c3ccco3)n2)cc1 (centres undefined)	-11	72*	14	-8	1	+
CCOC(=O)c1c(-c2ccc(C)cc2)csc1NC(=O)CCN1CCOCC1	-26	90*	5	2	0	+
COc1ccccc1NC(=O)N1CCCC(C(=O)Nc2cccc(C)c2C)C1 (centres undefined)	-3	17	9	-6	1	x
CCCN1C/C(=C/c2ccc3c(c2)OCO3)C(=O)/C(=C/c2ccc3c(c2)OCO3)C1	-14	38	9	3	6	x
COc1ccccc1NC(=O)C1CCCN1C(=O)Oc1ccccc1 (centres undefined)	x	3	8	x	x	x
COc1ccc(Oc2cc(C(F)(F)F)nc(N(C)C)n2)cc1	-15	65*	7	-9	-1	i
Cc1nnnn1-c1ccc(CC(=O)N2CCCCC2c2nc3ccccc3[nH]2)cc1 (centres undefined)	x	-53	14	x	x	x
CC1(C)C=Cc2c(c3c(c4c(=O)c(-c5ccc(O)cc5)coc24)OC(C)(C)CC3)O1	14	60	13	2	-1	i
O=C(Nc1ccccc1-c1nc2ccccc2s1)C1=COCCO1	-22	74*	5	-7	0	i
Cc1ccccc1NC(=O)CSc1nc(COc2ccccc2)nc2ccccc12	-9	85*	7	x	0	i
CCN1/C(=C/C=C/C(C)=C/C=C/c2sc3ccccc3[n+]2CC)Sc2ccccc21	x	-97	17	x	x	x
Cc1ccc(-n2c(=S)[nH]c3c(oc4ccccc43)c2=O)cc1C	-8	74*	16	-11	0	i
Cc1ccc(C(=O)C[n+]2ccc3ccccc3c2C)cc1	x	-39	5	x	x	x
CC(C)Cc1nc2sc3c(=O)[nH]cnc3c2c2c1CCC2	-8	74*	5	-3	0	i
CCOc1nc(-c2ccccc2O)nc2ccccc12	-5	81*	6	-16	1	+
COC(=O)Cn1cc(C2C(C#N)=C(N)OC3=C2C(=O)CC(C)(C)C3)c2ccccc21 (centres undefined)	x	-23	9	x	x	x
CCOC(=O)/C=C(C)\C=C\c1ccc2ccccc2n1	x	40	12	x	x	x
Cc1n[nH]c(C)c1SCC(=O)Nc1ccc(F)cc1	-5	11	15	-13	0	x
Cc1cccc(OCc2n[nH]c(=S)n2Cc2ccccc2)c1	-17	51	2	-1	1	i
O=C(CSc1nc2sc3c(c2c(=O)[nH]1)CCCC3)Nc1cccc(F)c1	x	9	3	x	x	x
COc1ccc(OC)c(S(=O)(=O)Nc2ccc(Oc3ccccc3)cc2)c1	-6	5	6	x	0	x
